Test results as given in PubChem BioAssay AID1159580 (chemical genetic matrix, 2015).
“And” between values parts separate entries of the source, which are not always exact repeats. Identical values can stand only once. Out of some 5,500 compounds screened, about 2,000 (36%) were called active. Not shown: some 18% with an inconclusive outcome. No stated cut-off is given here; in the data, active means normalized growth mostly below about 0.91 (no sharp cut-off); inconclusive means no clear call, values can overlap the other calls; inactive means mostly above about 0.92. The list shows a part of the results.

Experiment: chemical genetic growth profiling, strain panel (AID 1159580);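 further: tested at 20 µM; growth read once vehicle control cultures reached saturation at 30 °C; 1 = growth at the plate median or of vehicle wells; lower values mean less growth of the strain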
Settings: growth OD
[1] = S. cerevisiae deletion strains, locus YAL013W, strain DEP1, hits give low values
[2] = S. cerevisiae deletion strains, locus YDR150W, strain NUM1, hits give low values
[3] = S. cerevisiae deletion strains, locus YGR229C, strain SMI1, hits give low values
[4] = S. cerevisiae deletion strains, locus YNL153C, strain GIM3, hits give low values
[5] = S. cerevisiae deletion strains, locus YNL322C, strain KRE1, hits give low values
[6] = S. cerevisiae deletion strains, locus YBR229C, strain ROT2, hits give low values
[7] = S. cerevisiae deletion strains, locus YDL101C, strain DUN1, hits give low values
[8] = S. cerevisiae deletion strains, locus YDL134C, strain PPH21, hits give low values
[9] = S. cerevisiae deletion strains, locus YEL061C, strain CIN8, hits give low values
[10] = S. cerevisiae deletion strains, locus YGR078C, strain PAC10, hits give low values
[11] = S. cerevisiae deletion strains, locus YHR030C, strain SLT2, hits give low values
[12] = S. cerevisiae deletion strains, locus YHR087W, strain rtc3, hits give low values
[13] = S. cerevisiae deletion strains, locus YJL187C, strain SWE1, hits give low values
[14] = S. cerevisiae deletion strains, locus YJR043C, strain POL32, hits give low values
[15] = S. cerevisiae deletion strains, locus YJR075W, strain HOC1, hits give low values
[16] = S. cerevisiae deletion strains, locus YLR039C, strain RIC1, hits give low values
[17] = S. cerevisiae deletion strains, locus YLR058C, strain SHM2 (second series), hits give low values
[18] = S. cerevisiae deletion strains, locus YLR085C, strain ARP6, hits give low values
[19] = S. cerevisiae deletion strains, locus YLR262C, strain YPT6, hits give low values
[20] = S. cerevisiae deletion strains, locus YML094W, strain GIM5, hits give low values
[21] = S. cerevisiae deletion strains, locus YMR219W, strain ESC1, hits give low values
[22] = S. cerevisiae deletion strains, locus YMR263W, strain SAP30, hits give low values
[23] = S. cerevisiae deletion strains, locus YNL298W, strain CLA4 (second series), hits give low values
[24] = S. cerevisiae deletion strains, locus YNR030W, strain Alg12, hits give low values
[25] = S. cerevisiae deletion strains, locus YOL006C, strain TOP1, hits give low values
[26] = S. cerevisiae deletion strains, locus YPL055C, strain LGE1, hits give low values
[27] = S. cerevisiae deletion strains, locus YPL241C, strain CIN2, hits give low values
[28] = S. cerevisiae deletion strains, locus YPR135W, strain CTF4, hits give low values
[29] = S. cerevisiae strains, strain wild type, hits give low values
[30] = S. cerevisiae deletion strains, locus YGR052W, strain FMP48, hits give low values
[31] = S. cerevisiae deletion strains, locus YHR079C, strain IRE1, hits give low values
[32] = S. cerevisiae deletion strains, locus YHR082C, strain KSP1, hits give low values
[33] = S. cerevisiae deletion strains, locus YJL095W, strain BCK1, hits give low values
[34] = S. cerevisiae deletion strains, locus YJR066W, strain TOR1, hits give low values
[35] = S. cerevisiae deletion strains, locus YKL203C, strain TOR2, hits give low values
[36] = S. cerevisiae deletion strains, locus YLR113W, strain HOG1, hits give low values
[37] = S. cerevisiae deletion strains, locus YNL183C, strain NPR1, hits give low values
[38] = S. cerevisiae deletion strains, locus YNL207W, strain RIO2, hits give low values
[39] = S. cerevisiae deletion strains, locus YOR119C, strain RIO1, hits give low values
[40] = S. cerevisiae deletion strains, locus YOR231W, strain MKK1, hits give low values
[41] = S. cerevisiae deletion strains, locus YPL256C, strain CLN2, hits give low values

Measured: normalized growth

CCS(=O)(=O)Nc1cccc(C(=C2CCCCC2)c2cnc[nH]2)c1
inactive: [1] 0.982 | S. cerevisiae deletion strains, locus YAL040C, strain CLN3, hits give low values 1 | [2] 1.02 | S. cerevisiae deletion strains, locus YDR363W, strain ESC2, hits give low values 0.974 | S. cerevisiae deletion strains, locus YER002W, strain NOP16, hits give low values 1.04 | [3] 1 | [4] 1.03 | S. cerevisiae deletion strains, locus YNL175C, strain NOP13, hits give low values 1 | S. cerevisiae deletion strains, locus YNL197C, strain WHI3, hits give low values 1 | S. cerevisiae deletion strains, locus YNL224C, strain SQS1, hits give low values 1.01 | [5] 0.994 | S. cerevisiae deletion strains, locus YOR083W, strain WHI5 (second series), hits give low values 1.02

Cc1ccc(S(=O)(=O)Nc2ccc(C)c([N+](=O)[O-])c2)cc1
inactive: [1] 0.995 | [6] 0.988 | [7] 0.95 | [8] 0.994 | [2] 0.958 | [9] 1.03 | [10] 0.986 | [3] 1 | [11] 0.989 | [12] 1.02 | [13] 1.01 | [14] 0.976 | [15] 0.971 | S. cerevisiae deletion strains, locus YKL190W, strain CNB1, hits give low values 0.988 | [16] 1.02 | [17] 1 | [18] 0.991 | [19] 1.01 | [20] 1.01 | [21] 0.993 | [22] 0.999 | [4] 0.979 | [23] 0.963 | [5] 0.983 | [24] 0.961 | [25] 1.02 | [26] 1.01 | [27] 0.952 | [28] 0.898 | [29] 0.981

O=S(=O)(Nc1ccc(Oc2ccc(OC(F)(F)F)cc2)cc1)c1cccc(Cl)c1
active: [11] 0.562 | [36] 0.695 | [41] 0.75
inactive: S. cerevisiae deletion strains, locus YAR019C, strain CDC15, hits give low values 0.982 | S. cerevisiae deletion strains, locus YBL105C, strain PKC1, hits give low values 0.973 | S. cerevisiae deletion strains, locus YBR135W, strain CKS1, hits give low values 0.978 | S. cerevisiae deletion strains, locus YBR136W, strain MEC1, hits give low values 0.982 | S. cerevisiae deletion strains, locus YBR160W, strain CDC28, hits give low values 0.981 | S. cerevisiae deletion strains, locus YDL017W, strain CDC7, hits give low values 0.982 | S. cerevisiae deletion strains, locus YDL028C, strain MPS1, hits give low values 0.982 | [7] 0.991 | S. cerevisiae deletion strains, locus YDL108W, strain KIN28, hits give low values 0.976 | S. cerevisiae deletion strains, locus YDL132W, strain cdc53, hits give low values 0.988 | S. cerevisiae deletion strains, locus YDL214C, strain PRR2, hits give low values 0.932 | S. cerevisiae deletion strains, locus YDR052C, strain DBF4, hits give low values 0.98 | S. cerevisiae deletion strains, locus YDR054C, strain cdc34, hits give low values 0.988 | S. cerevisiae deletion strains, locus YDR226W, strain ADK1, hits give low values 0.984 | S. cerevisiae deletion strains, locus YDR477W, strain SNF1, hits give low values 0.964 | S. cerevisiae deletion strains, locus YER123W, strain YCK3, hits give low values 0.933 | S. cerevisiae deletion strains, locus YER133W, strain GLC7, hits give low values 0.933 | S. cerevisiae deletion strains, locus YFL009W, strain cdc4, hits give low values 0.979 | S. cerevisiae deletion strains, locus YFL029C, strain CAK1, hits give low values 0.985 | S. cerevisiae deletion strains, locus YFR003C, strain YPI1, hits give low values 0.977 | S. cerevisiae deletion strains, locus YFR019W, strain FAB1, hits give low values 0.891 | S. cerevisiae deletion strains, locus YFR028C, strain CDC14, hits give low values 0.985 | S. cerevisiae deletion strains, locus YGR040W, strain KSS1, hits give low values 0.949 | [30] 0.958 | S. cerevisiae deletion strains, locus YGR092W, strain DBF2, hits give low values 0.937 | [31] 0.837 | [32] 0.978 | S. cerevisiae deletion strains, locus YHR205W, strain SCH9, hits give low values 0.955 | S. cerevisiae deletion strains, locus YIL147C, strain SLN1, hits give low values 0.982 | [33] 0.948 | S. cerevisiae deletion strains, locus YJL128C, strain PBS2, hits give low values 0.936 | S. cerevisiae deletion strains, locus YJL157C, strain FAR1, hits give low values 0.946 | S. cerevisiae deletion strains, locus YJR016C, strain ILV3, hits give low values 0.991 | S. cerevisiae deletion strains, locus YJR066W, strain TOR1 (second series), hits give low values 0.92 | [34] 0.975 | S. cerevisiae deletion strains, locus YKL048C, strain ELM1, hits give low values 0.945 | S. cerevisiae deletion strains, locus YKL067W, strain YNK1, hits give low values 0.934 | S. cerevisiae deletion strains, locus YKL101W, strain HSL1, hits give low values 0.916 | S. cerevisiae deletion strains, locus YKL193C, strain SDS22, hits give low values 0.984 | [35] 0.995 | S. cerevisiae deletion strains, locus YLR133W, strain CKI1, hits give low values 0.941 | S. cerevisiae deletion strains, locus YLR403W, strain SFP1, hits give low values 0.954 | S. cerevisiae deletion strains, locus YML070W, strain DAK1, hits give low values 0.923 | S. cerevisiae deletion strains, locus YMR001C, strain CDC5, hits give low values 0.984 | S. cerevisiae deletion strains, locus YMR205C, strain PFK2 (second series), hits give low values 0.954 | S. cerevisiae deletion strains, locus YMR277W, strain FCP1, hits give low values 0.983 | S. cerevisiae deletion strains, locus YNL006W, strain LST8, hits give low values 0.98 | S. cerevisiae deletion strains, locus YNL020C, strain ARK1, hits give low values 0.919 | S. cerevisiae deletion strains, locus YNL161W, strain CBK1, hits give low values 0.977 | [37] 0.991 | [38] 0.989 | S. cerevisiae deletion strains, locus YNL222W, strain SSU72, hits give low values 0.979 | S. cerevisiae deletion strains, locus YNL307C, strain MCK1 (second series), hits give low values 0.897 | S. cerevisiae deletion strains, locus YOL078W, strain AVO1, hits give low values 0.991 | S. cerevisiae deletion strains, locus YOL136C, strain PFK27, hits give low values 0.92 | S. cerevisiae deletion strains, locus YOR061W, strain CKA2, hits give low values 0.917 | [39] 1.03 | [40] 0.887 | S. cerevisiae deletion strains, locus YOR329C, strain SCD5, hits give low values 0.974 | S. cerevisiae deletion strains, locus YPL031C, strain PHO85, hits give low values 0.95 | S. cerevisiae deletion strains, locus YPL153C, strain RAD53, hits give low values 0.982 | S. cerevisiae deletion strains, locus YPL204W, strain HRR25, hits give low values 0.941 | S. cerevisiae deletion strains, locus YPL209C, strain IPL1, hits give low values 0.977 | S. cerevisiae deletion strains, locus YPR025C, strain CCL1, hits give low values 0.977 | S. cerevisiae deletion strains, locus YPR106W, strain ISR1, hits give low values 0.988 | S. cerevisiae deletion strains, locus YPR111W, strain DBF20, hits give low values 0.969 | S. cerevisiae deletion strains, strain NNK1, hits give low values 0.989 | S. cerevisiae deletion strains, strain TSCII, hits give low values 0.983

O=S(=O)(Nc1ccc(Oc2ccc(Cl)cc2)cc1)c1ccccc1
inactive: [7] 0.911 | [15] 0.899 | [17] 0.998 | [5] 1.04
active: [1] 0.219 | [6] 0.923 | S. cerevisiae deletion strains, locus YCL061C, strain MRC1, hits give low values 0.851 | [2] 0.518 | [9] 0.51 | [30] 0.122 | [10] 0.901 | [11] 0.114 and 0.113 | [31] 0.199 | [32] 0.137 | [12] 0.866 | [33] 0.108 | [14] 0.843 | [34] 0.206 | [35] 0.274 | [16] 0.293 | [18] 0.247 | [36] 0.166 | [19] 0.117 | [20] 0.483 | [21] 0.925 | [4] 0.879 | [37] 0.154 | [38] 0.248 | [23] 0.321 | [24] 0.191 | [39] 0.226 | [40] 0.159 | [26] 0.106 | [27] 0.341 | [41] 0.239 | [28] 0.309

Cc1cc(NS(=O)(=O)c2ccc(NS(=O)(=O)c3cc(C)c(Cl)cc3C)cc2)no1
inactive: [1] 0.991 | [6] 0.994 | [7] 1 | [8] 0.968 | [2] 1.07 | [9] 0.984 | [10] 1.01 | [11] 1.08 | [12] 0.982 | [14] 1.04 | [15] 1.01 | [16] 1 | [17] 0.979 | [18] 0.947 | [19] 1.09 | [20] 0.971 | [21] 0.99 | [22] 1.02 | S. cerevisiae deletion strains, locus YNL128W, strain TEP1, hits give low values 0.981 | [4] 1.01 | [23] 0.979 | [5] 0.99 | [24] 1.01 | [25] 0.985 | [26] 1.04 | [27] 0.985 | [28] 1.09 | [29] 0.974

Cc1cc(NS(=O)(=O)c2ccc(NS(=O)(=O)c3ccc(Cl)cc3)cc2)no1
inactive: [1] 1.03 | [6] 1.02 | [7] 1 | [2] 0.956 | [9] 1.01 | [10] 1 | [3] 1.01 | [11] 1.07 | [12] 0.999 | [13] 1.01 | [14] 1.04 | [15] 1.02 | [16] 1.02 | [17] 1 | [18] 0.983 | [19] 1.07 | [20] 0.988 | [21] 1.01 | [22] 0.956 | [4] 1.02 | [23] 1.03 | [5] 1.01 | [24] 1.02 | [25] 1.06 | [26] 0.902 | [27] 0.995 | [28] 1.08
